A selection: hits, their analogues and other compounds. The true share with any hit is near 1.3%.
PREPL inhibitor – PREPL enzyme inhibitors, primary screen, biochemical, fluorescence polarization; Prolyl endopeptidase-like (Homo sapiens), Q4J6C6; recombinant PREPL, fluorescence polarization activity-based probe; inhibition, % at 5.96 µM; hit rate 0.68% among 320,000; AID 2751, 2010; in the data active means inhibition above about 43%;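 further: 0% = enzyme with DMSO and 100% = wells lacking enzyme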
LYPLA1 inh – LYPLA1 inhibitors, primary screen, counter-screen for PME1 inhibitor project, biochemical, fluorescence polarization, FP-Rh probe ABPP; Acyl-protein thioesterase 1 (Homo sapiens), O75608; recombinant LYPLA1; inhibition, % at 5.9 µM; hit rate 0.16% among 320,000;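 active means inhibition above the mean of all tested compounds plus 3 SD, set per campaign, cut at about 14% in these data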;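 further: inhibitors block serine hydrolase probe labeling of LYPLA1 so polarization falls; 0% = enzyme with DMSO and 100% = wells lacking LYPLA1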
LYPLA2 counter – LYPLA2 inhibitors, primary screen, counter-screen for PME1 inhibitor project, biochemical, fluorescence polarization, FP-Rh probe ABPP | recombinant LYPLA2 | inhibition, % at 5.9 µM | hit rate 0.38% among 320,000 | AID 2177, 2009;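 active means inhibition above the screen-wide mean plus 3 SD, limit set per campaign, cut at about 26% in these data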;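 further: 0% = LYPLA2 with DMSO and 100% = wells lacking LYPLA2 enzyme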
Fam108B inh – mouse Fam108B serine hydrolase inhibitors, primary screen, counter-screen for RBBP9 inhibitor project, biochemical, fluorescence polarization; recombinant Fam108B, FP-Rh probe fluorescence polarization; inhibition, % at 9.51 µM; hit rate 0.33% among 300,000; AID 1947, 2009;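 active means inhibition above the screen mean inhibition plus 3 SD, computed separately per campaign, cut at about 18% in these data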;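 further: inhibitors lower polarization as less probe binds the enzyme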
PME-1 primary – PME-1 inhibitors via competitive probe labeling, primary screen, biochemical, fluorescence polarization, FP-Rh probe, HTS | Protein phosphatase methylesterase 1 (Homo sapiens), Q9Y570 | recombinant PME-1 | inhibition, % at 5.9 µM | hit rate 0.53% among 320,000 | AID 2130, 2009;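 active means inhibition above the campaign mean of all compounds plus 3 SD, cut at about 26% in these data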;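 further: competitive labeling of PME-1 active site by serine hydrolase directed probe; 0% = PME-1 with DMSO and 100% = wells lacking PME-1 enzyme; inhibitors block probe labeling so polarization falls and inhibition rises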
Target sequence (Q9Y570 whole entry, looked up): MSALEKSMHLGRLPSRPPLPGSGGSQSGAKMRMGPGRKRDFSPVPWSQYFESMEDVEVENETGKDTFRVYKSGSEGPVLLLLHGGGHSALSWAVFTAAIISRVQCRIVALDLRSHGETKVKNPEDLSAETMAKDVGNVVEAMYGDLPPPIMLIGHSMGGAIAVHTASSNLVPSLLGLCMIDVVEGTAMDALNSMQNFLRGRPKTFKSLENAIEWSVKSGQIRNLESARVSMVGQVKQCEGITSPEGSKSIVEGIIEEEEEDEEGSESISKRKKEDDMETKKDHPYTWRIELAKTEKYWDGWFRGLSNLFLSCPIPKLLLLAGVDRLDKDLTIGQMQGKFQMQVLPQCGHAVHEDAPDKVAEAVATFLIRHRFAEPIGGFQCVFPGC
Fam108b confirm – mouse Fam108b serine hydrolase inhibitors, confirmation, counter-screen for RBBP9 inhibitor project, biochemical, fluorescence polarization, triplicate; inhibition, % at 9.51 µM; AID 1978, 2009; shares compounds with Fam108B inh; hit rate 44% among 930; recombinant Fam108b, FP-Rh probe fluorescence polarization;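 active means inhibition above a limit from the primary screen, the mean over all compounds plus 3 SD, cut at about 19% in these data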;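 further: 0% = median of active Fam108b wells and 100% = catalytically dead S170A mutant; inhibitors free the probe so polarization falls as inhibition rises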
Fam108b ABPP HTS – inhibition of mouse Fam108b by HTS hits, late-stage follow-up, biochemical, gel-based ABPP, soluble recombinant form. shares compounds with Fam108B inh. fluorophosphonate probe. inhibition, % at 20 µM. hit rate 44% among 260. AID 588649, 2011; in the data active means inhibition above about 40%
LYPLA1 conf – LYPLA1 inhibitors, retest, confirmation, counter-screen for PME1 inhibitor project, biochemical, fluorescence polarization, FP-Rh probe ABPP | AID 2233, 2010 | shares compounds with LYPLA1 inh | hit rate 69% among 480 | recombinant LYPLA1 | inhibition, % at 5.9 µM;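 active means mean inhibition across replicates above the hit cutoff set in the primary screen, cut at about 15% in these data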;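 further: loss of FP-Rh probe labeling of LYPLA1 seen as lower polarization; 0% = LYPLA1 with DMSO and 100% = wells lacking LYPLA1 enzyme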
LYPLA2 confirm – LYPLA2 inhibitors, retest, confirmation, counter-screen for PME1 inhibitor project, biochemical, fluorescence polarization, FP-Rh probe ABPP | shares compounds with LYPLA2 counter | recombinant LYPLA2 | inhibition, % at 5.9 µM | hit rate 72% among 1,100;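 active means mean inhibition across replicates above the hit cutoff set in the primary screen, cut at about 26% in these data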;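 further: blocked labeling of the enzyme by serine hydrolase FP-Rh probe lowers polarization; 0% = enzyme with DMSO and 100% = wells lacking LYPLA2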
* hit, by the source's call; · = no result given.

SMILES	PREPL inhibitor	LYPLA1 inh	LYPLA2 counter	Fam108B inh	PME-1 primary	Fam108b confirm	LYPLA1 conf	LYPLA2 confirm	others
Cc1[nH]c2ccccc2c1/C=N/Nc1ccccc1[N+](=O)[O-]	51.4*	2.8	3.7	22.3*	46.8*	-7.6	·	·
Oc1ccc(N=Cc2ccc(-c3cccs3)s2)cc1	21.7	10.3	29.2*	27.7*	51.4*	61.8*	·	8.3	Fam108b ABPP HTS=0.0
COc1ccc2c(c1)C(=NNc1ccc(C(=O)O)cc1)c1cc(OC)ccc1-2	27.4	28.3*	36.7*	30.4*	-34.2	30.3*	18.8*	18.2	Fam108b ABPP HTS=0.0
O=C(NCc1nc2ccccc2[nH]1)C1=C[C@@H](c2ccc(C(F)(F)F)cc2)C[C@@H](OCCCCO)O1	1.2	-5.7	-2.1	-1.3	-8.1	·	·	·
Cc1noc(C)c1COc1ccc(C(=O)N2CCN(c3ccccc3O)CC2)cc1	2.5	3.6	9.8	·	-0.5	·	·	·
NC(=S)N/N=C/c1coc2ccc(F)cc2c1=O	-1.1	2.3	3.1	-2.6	-2.1	·	·	·
CCOc1ccc(NC(=O)CSc2nnnn2-c2ccc(C(N)=O)cc2)cc1	-3.0	2.0	1.2	-1.9	1.2	·	·	·
O=C1C(CSCc2ccccc2)NC(=S)N1c1ccccc1 (configuration not stated)	-6.8	28.5*	50.3*	70.7*	89.5*	3.5	1.5	-3.4
COC(=O)C(C(C)=O)C1=C/C(=N\S(=O)(=O)c2ccc(C)cc2)c2ccccc2C1=O (configuration not stated)	4.8	-1.3	0.1	-8.1	-0.6	·	·	·
Cc1cc(N/N=C2\CC(C)CC(C)(C)C2)nc2ccccc12 (configuration not stated)	24.2	1.2	4.1	6.9	2.6	·	·	·
CNc1ccc2c3c(cccc13)C(=O)N(C)C2=O	63.5*	58.7*	82.2*	62.0*	77.1*	47.1*	47.1*	59.0*	Fam108b ABPP HTS=25.0
O=C(O)c1ccc(S(=O)(=O)/N=C2\C=C(Nc3ccccc3F)C(=O)c3ccccc32)cc1	31.4	7.3	26.4*	49.4*	25.7	66.5*	·	74.7*	Fam108b ABPP HTS=85.0*
Oc1ccc(-c2csc(Nc3ccccn3)n2)c(O)c1	17.5	-3.1	-2.8	19.1*	14.1	12.1	·	·
Cc1cc(N/N=C/c2c(O)ccc3ccccc23)nc(-c2ccccc2O)n1	27.7	3.9	45.7*	69.8*	56.8*	102.8*	·	-14.8
N#Cc1ccccc1CCN1C(=O)c2ccccc2C1=O	13.8	1.5	-5.1	3.0	3.3	·	·	·
COC(=O)/C(C#N)=C/c1ccc(N2CCOCC2)c([N+](=O)[O-])c1	-0.3	-2.9	-1.1	1.1	-2.3	·	·	·
COc1cccc2c1C(=O)c1c(O)c3c(c(O)c1C2=O)C[C@@](O)(C(=O)CO)C[C@@H]3O[C@H]1C[C@H](N)[C@@H](O)[C@H](C)O1	30.1	57.0*	40.9*	36.0*	45.6*	35.5*	55.9*	·	Fam108b ABPP HTS=35.0
C=C1CCN([C@H](C(=O)NCc2ccc(Cl)cc2)C(C)C)S(=O)(=O)c2ccccc21	-6.8	5.2	5.0	-3.5	1.1	·	·	·
Cc1nnc(SCC(=O)Nc2sc3c(c2C#N)CCCC3)[nH]c1=O	17.9	-2.4	-10.2	-0.5	1.2	·	·	·
O=C1N=C(c2ccccc2)S/C1=C\c1cccs1	10.8	-1.9	-0.7	3.7	5.3	·	·	·
Cc1nn(CC(=O)Nc2ccc(Cl)cc2Cl)c(=O)c2ccccc12	-5.7	1.0	4.3	-0.7	-8.2	·	·	·
